Molecules are shown by their SMILES. Calls of active or inactive are those of the source.

Assay [1] relates to Plasmodium falciparum Sir2 (PF13_0152, Sir2A). Kind of assay: Plasmodium falciparum Sir2A binding compounds – biochemical, small-molecule microarray, 635 nm fluorescence, primary screen (AID 1098).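 Note: score merges spot fluorescence intensity with its signal-to-noise ratio.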 The conditions noted are these: fluorescence 635 nm, higher = more signal.
The nature of assay [2]: probe aDKK1 binding to arrayed compounds – biochemical, biotinylated probe, 635/667 nm fluorescence, primary screen (AID 1099).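 Note: score merges 667nm spot fluorescence with signal to noise across triplicate slides.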 To be noted: small-molecule microarray, higher = more signal.
Assay [3] is described as follows: probe aCHRDL2 binding to arrayed compounds – biochemical, biotinylated probe, 635/667 nm fluorescence, primary screen (AID 1100). To be noted: small-molecule microarray, higher = more signal.
The nature of assay [4]: change in splice reporter luminescence, either direction, cell-based, HEK293, spliceosome inhibition project, primary screen (AID 1101).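 Note: HEK293 cells carrying a splicing-competent luciferase reporter gene; test concentration not given here.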 To be noted: HEK293 splicing luciferase reporter, 24 h, higher = more signal, called active from +8 up or from −8 down. On the technique in general: Reporter assays use an easily measured gene product as a stand-in for the process of interest.

Assay [5] concerns the target Fibroblast growth factor 10 (Homo sapiens) (UniProt O15520). Kind of assay: compounds binding fibroblast growth factor 10 – biochemical, small-molecule microarray, 635 nm fluorescence, primary screen (AID 1102). The conditions noted are these: FGF10 binding, fluorescence 635 nm, higher = more signal.
In assay [6] the test system is glycogen synthase kinase-3 (GSK3A per assay name; protocol says GSK3B). Kind of assay: compounds binding glycogen synthase kinase-3 – biochemical, small-molecule microarray, 635 nm fluorescence, GSK3A, primary screen (AID 1103). Note: the record names both GSK3A and GSK3B. To be noted: fluorescence 635 nm, higher = more signal.
Assay [7] concerns the target Epidermal growth factor receptor (Homo sapiens) (UniProt P00533). Kind of assay: compounds binding epidermal growth factor receptor – biochemical, small-molecule microarray, 635 nm fluorescence, primary screen (AID 1104).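 Note: score merges 667 nm emission intensity with spot signal to noise over triplicate slides.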 The conditions noted are these: EGFR binding, higher = more signal.
Assay [8] has as its target Follistatin-related protein 3 (Homo sapiens) (UniProt O95633). Kind of assay: compounds binding follistatin-related protein 3 – biochemical, small-molecule microarray, 635 nm fluorescence, primary screen (AID 1105).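 Note: score merges emission near 667 nm and signal to noise per printed spot across three slides.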 The conditions noted are these: FSTL3 binding, higher = more signal.
In assay [9] the target is Dickkopf-related protein 1 (Homo sapiens) (UniProt O94907). Kind of assay: small molecules binding DKK1 protein – biochemical, small-molecule microarray, 635 nm fluorescence scan, primary screen (AID 1106).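 Note: score merges emission near 667 nm with signal to noise over three replicate slides.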 To be noted: higher = more signal.
Dickkopf-related protein 1 (Homo sapiens), sequence (O94907 whole entry, looked up): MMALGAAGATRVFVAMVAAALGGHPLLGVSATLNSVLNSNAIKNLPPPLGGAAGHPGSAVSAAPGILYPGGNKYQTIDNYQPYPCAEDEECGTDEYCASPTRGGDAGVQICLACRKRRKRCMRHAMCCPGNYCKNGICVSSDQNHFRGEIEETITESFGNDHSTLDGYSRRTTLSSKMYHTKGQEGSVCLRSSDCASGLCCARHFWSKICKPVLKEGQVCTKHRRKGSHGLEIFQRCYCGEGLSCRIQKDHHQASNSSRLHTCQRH
The test system of assay [10] is Inhibin beta A chain (activin A). Kind of assay: small molecules binding activin A – biochemical, small-molecule microarray, 635 nm fluorescence scan, primary screen (AID 1107).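 Note: mouse activin A protein probed at 4.33 µg/mL on printed slides; score merges bound-protein fluorescence near 667 nm with spot signal-to-noise.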 The conditions noted are these: INHBA, higher = more signal.
The test system of assay [11] is Human papillomavirus type 1a protein E7 (residues 44-93). Kind of assay: small molecules binding HPV E7 44-93 – biochemical, small-molecule microarray, residues 44-93, 635 nm fluorescence, primary screen (AID 1108).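 Note: E7 fragment applied at 1 µg/mL in TBST for 1 h at 4 C; score combines spot fluorescence with its signal to noise ratio.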 The conditions noted are these: fluorescence 635 nm, higher = more signal.
Assay [12] can be described thus: hepatitis C replication reporter changes, two-sided – Huh7 cells, luciferase reporter, HCV replication inhibitor project, primary screen (AID 1109).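 Note: huh7 hepatoma cells harbouring a luciferase neomycin HCV replicon reporter; luciferase luminescence as measure of HCV replicon replication; test concentration not given here.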 To be noted: Huh7 HCV replicon luciferase reporter, 48 h; higher = more signal.
In assay [13] the target is Left-right determination factor 2 (Homo sapiens) (UniProt O00292). Kind of assay: small molecules binding LEFTY2 protein – biochemical, small-molecule microarray, 635 nm fluorescence scan, primary screen (AID 1110). To be noted: higher = more signal.
Left-right determination factor 2 (Homo sapiens), sequence (O00292 whole entry, looked up): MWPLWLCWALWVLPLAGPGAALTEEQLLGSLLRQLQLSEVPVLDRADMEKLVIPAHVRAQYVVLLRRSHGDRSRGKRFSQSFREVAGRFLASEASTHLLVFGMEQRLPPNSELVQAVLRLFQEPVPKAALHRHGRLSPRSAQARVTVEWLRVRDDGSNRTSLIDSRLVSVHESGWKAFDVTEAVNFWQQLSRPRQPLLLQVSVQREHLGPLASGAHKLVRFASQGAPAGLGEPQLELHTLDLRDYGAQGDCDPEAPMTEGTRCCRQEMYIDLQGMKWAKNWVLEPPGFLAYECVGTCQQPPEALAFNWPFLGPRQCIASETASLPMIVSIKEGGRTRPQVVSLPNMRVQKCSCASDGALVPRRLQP
Assay [14] concerns the target Calmodulin-1 (Homo sapiens) (UniProt P0DP23). Kind of assay: small molecules binding calmodulin-1 with EGTA – biochemical, small-molecule microarray, Cy5-labelled CALM1, profiling panel (AID 1111).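 Note: labelled calmodulin applied in Tris saline Tween buffer holding calcium plus EGTA and DTT.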 To be noted: Cy5-CALM1 binding fluorescence, higher = more signal.
The target is the same in assay [15]. Kind of assay: small molecules binding Ca-loaded calmodulin-1 – biochemical, small-molecule microarray, Cy5-labelled CALM1, plus calcium, artefact control for SMM control-protein annotation, profiling panel (AID 1112).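 Note: score merges spot fluorescence with signal to noise from triplicate slides.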 To be noted: Cy5-CALM1 binding fluorescence, higher = more signal.
A short description of assay [16]: probe aWnt5a binding to arrayed compounds – biochemical, biotinylated probe, 635/667 nm fluorescence, primary screen (AID 1113).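 Note: score merges 667 nm fluorescence intensity with signal-to-noise per printed feature.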 The conditions noted are these: small-molecule microarray, higher = more signal.
Assay [17] can be described thus: probe aShh binding to arrayed compounds – biochemical, biotinylated probe, 635/667 nm fluorescence, primary screen (AID 1114).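 Note: probe is biotin-labelled aShh protein from a stem cell growth factor screen; measures binding of labelled protein to compounds printed on the slide; score merges feature fluorescence at 667 nm with signal-to-noise.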 To be noted: small-molecule microarray, higher = more signal.
The nature of assay [18]: probe aNog binding to arrayed compounds – biochemical, biotinylated probe, 635/667 nm fluorescence, primary screen (AID 1115).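 Note: probe is biotinylated aNog protein used at 0.15 µg/mL for 1 h at 4 C; z-score combines 667 nm fluorescence of each spot with its signal to noise.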 To be noted: small-molecule microarray, higher = more signal.
For assay [19], the target named is Torsin-1A-interacting protein 1 (Homo sapiens) (UniProt Q5JTV8). Kind of assay: compound microarray binding of lysate hLAP1 – cell lysate, small-molecule microarray, COS7 lysate, 635/667 nm fluorescence, primary screen (AID 1116). To be noted: 635 nm fluorescence, higher = more signal.
Torsin-1A-interacting protein 1 (Homo sapiens), sequence (Q5JTV8 whole entry, looked up): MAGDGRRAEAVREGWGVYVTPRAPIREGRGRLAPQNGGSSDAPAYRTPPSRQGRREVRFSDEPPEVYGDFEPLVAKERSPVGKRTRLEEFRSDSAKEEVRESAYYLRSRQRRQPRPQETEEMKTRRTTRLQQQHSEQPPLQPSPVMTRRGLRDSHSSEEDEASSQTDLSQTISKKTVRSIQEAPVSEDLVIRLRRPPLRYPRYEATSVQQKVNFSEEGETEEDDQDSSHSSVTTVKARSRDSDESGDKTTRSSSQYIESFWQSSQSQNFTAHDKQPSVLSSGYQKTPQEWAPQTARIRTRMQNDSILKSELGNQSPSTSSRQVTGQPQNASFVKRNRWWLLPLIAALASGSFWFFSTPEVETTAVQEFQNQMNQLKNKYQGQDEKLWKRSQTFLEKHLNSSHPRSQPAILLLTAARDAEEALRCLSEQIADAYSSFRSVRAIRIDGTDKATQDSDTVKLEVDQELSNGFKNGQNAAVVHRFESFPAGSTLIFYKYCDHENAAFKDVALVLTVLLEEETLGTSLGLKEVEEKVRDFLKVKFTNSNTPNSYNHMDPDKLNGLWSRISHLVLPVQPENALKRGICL
Assay [20] has as its target Alpha-bungarotoxin (Bungarus multicinctus) (UniProt P60615). Kind of assay: compounds binding labelled alpha-BTX control protein – biochemical, small-molecule microarray, Alexa647 label, 635/667 nm fluorescence, artefact control for SMM control protein annotation, profiling panel (AID 1117). To be noted: alpha-BTX-A647 binding fluorescence, higher = more signal.

Epidermal growth factor receptor (Homo sapiens), sequence (P00533 whole entry, looked up): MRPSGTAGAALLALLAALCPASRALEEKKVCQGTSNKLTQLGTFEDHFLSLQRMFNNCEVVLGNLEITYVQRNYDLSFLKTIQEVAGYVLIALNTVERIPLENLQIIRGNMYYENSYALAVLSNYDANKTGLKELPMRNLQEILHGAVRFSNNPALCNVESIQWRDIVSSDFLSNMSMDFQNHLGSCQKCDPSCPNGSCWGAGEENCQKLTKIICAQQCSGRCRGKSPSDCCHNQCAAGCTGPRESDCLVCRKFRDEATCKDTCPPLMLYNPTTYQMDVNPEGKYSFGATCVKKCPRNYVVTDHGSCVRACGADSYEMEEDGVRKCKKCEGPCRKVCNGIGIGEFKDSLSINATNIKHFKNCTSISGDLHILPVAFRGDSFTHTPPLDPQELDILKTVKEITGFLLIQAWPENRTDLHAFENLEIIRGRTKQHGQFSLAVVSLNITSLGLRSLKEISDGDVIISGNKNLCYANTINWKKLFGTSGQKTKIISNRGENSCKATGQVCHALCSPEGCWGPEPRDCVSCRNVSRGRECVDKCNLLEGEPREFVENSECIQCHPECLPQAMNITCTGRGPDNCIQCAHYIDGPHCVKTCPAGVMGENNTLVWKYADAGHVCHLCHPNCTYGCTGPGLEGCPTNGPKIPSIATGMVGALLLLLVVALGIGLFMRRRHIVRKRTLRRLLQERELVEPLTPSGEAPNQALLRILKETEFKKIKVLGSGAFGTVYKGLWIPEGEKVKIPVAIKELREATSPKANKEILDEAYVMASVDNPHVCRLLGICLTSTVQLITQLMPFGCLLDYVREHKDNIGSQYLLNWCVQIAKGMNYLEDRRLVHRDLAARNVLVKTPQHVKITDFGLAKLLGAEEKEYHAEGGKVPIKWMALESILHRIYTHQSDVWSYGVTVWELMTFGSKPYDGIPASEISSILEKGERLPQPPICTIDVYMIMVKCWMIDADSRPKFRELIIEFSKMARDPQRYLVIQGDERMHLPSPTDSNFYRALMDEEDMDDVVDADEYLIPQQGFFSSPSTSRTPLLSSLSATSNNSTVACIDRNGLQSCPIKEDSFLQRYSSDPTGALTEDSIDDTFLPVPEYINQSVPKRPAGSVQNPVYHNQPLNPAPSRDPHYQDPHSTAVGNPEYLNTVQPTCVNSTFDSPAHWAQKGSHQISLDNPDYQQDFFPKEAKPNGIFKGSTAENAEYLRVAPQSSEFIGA
Fibroblast growth factor 10 (Homo sapiens), sequence (O15520 whole entry, looked up): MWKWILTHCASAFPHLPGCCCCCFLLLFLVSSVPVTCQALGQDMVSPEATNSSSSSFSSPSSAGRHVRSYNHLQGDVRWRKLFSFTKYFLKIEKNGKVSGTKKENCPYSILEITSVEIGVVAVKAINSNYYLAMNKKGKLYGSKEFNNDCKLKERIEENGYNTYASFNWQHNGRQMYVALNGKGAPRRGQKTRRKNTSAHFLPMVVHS
Alpha-bungarotoxin (Bungarus multicinctus), sequence (P60615 whole entry, looked up): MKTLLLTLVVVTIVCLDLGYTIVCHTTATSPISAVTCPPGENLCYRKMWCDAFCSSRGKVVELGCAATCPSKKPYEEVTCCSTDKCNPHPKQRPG
Follistatin-related protein 3 (Homo sapiens), sequence (O95633 whole entry, looked up): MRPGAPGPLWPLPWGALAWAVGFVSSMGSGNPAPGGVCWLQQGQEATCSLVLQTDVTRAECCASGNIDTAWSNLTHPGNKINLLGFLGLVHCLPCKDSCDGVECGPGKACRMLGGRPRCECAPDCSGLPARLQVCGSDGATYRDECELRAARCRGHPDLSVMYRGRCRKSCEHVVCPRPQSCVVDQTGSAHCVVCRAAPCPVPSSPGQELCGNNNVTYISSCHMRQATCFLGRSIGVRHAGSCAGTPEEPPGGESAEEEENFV

For the compound `C=C(CCCC)C(=O)CC[C@@H](OC(=O)c1cccnc1)c1ccccc1OCCO`, the composite z-score in assay [1] is 0.996; in assay [2], -0.0709; in assay [3], 0.515; in assay [5], 0.341; in assay [6] it was -0.164; in assay [7], -0.183. Also, the composite z-score in assay [8] was 0.296; in [9] it was -0.265; in assay [10] it was 1.16; in assay [11], -0.266; in [13], -0.0055; in [14], -1.11. In addition, the composite z-score in assay [15] is -1.07; in [16], -0.091; in assay [17], -0.138; in [18] it was -0.117; in assay [19] it was 0.684; in assay [20], 0.583. Further, the z-score in [4] is 4.97 (inactive); in assay [12], -3.05.

With `C#CCNC(=O)[C@H](Cc1ccccc1)NC(=O)[C@@H](N=[N+]=[N-])C(C)C`, the composite z-score is 0.435 in [1]; -0.218 in assay [2]; -0.503 in [3]; 0.18 in assay [5]; 0.596 in [6]; 0.398 in assay [7]. Moreover, the composite z-score came to 0.335 in assay [8]; 0.654 in assay [9]; 0.554 in [10]; 0.902 in [11]; 0.69 in assay [13]; 0.222 in assay [14]. For the same compound, the composite z-score was -0.217 in assay [15]; -0.117 in assay [16]; -0.262 in assay [17]; 0.221 in [18]; 0.455 in [19]; 0.96 in [20]. Besides, the values for the z-score in [4] and in assay [12] were 0.177 (inactive) and 0.965, respectively.

Take `O=C(NC1CC1)[C@@H]1c2ccccc2C(=O)N(Cc2ccccc2)[C@H]1c1ccc(CO)cc1`: the composite z-score in assay [1] was 1.73; in assay [2], -0.474; in [3], 0.211; in [5], 0.209; in assay [6], 0.714; in assay [7], -0.375. The composite z-score was -0.298 in [8]; -0.551 in assay [9]; 0.443 in assay [10]; 0.511 in assay [11]; -1.25 in [13]; -0.564 in assay [14]. Moreover, the composite z-score was -0.648 in [15]; -0.148 in assay [16]; 0.0099 in assay [17]; 0.368 in [18]; 0.835 in [19]; 0.406 in assay [20]. The z-score in assay [4] is 0.135 (inactive); in [12], -0.89.

For `NC(=O)N1C(=O)C2C(C1=O)C1C=C(CCCO)C2C(c2cccs2)N1Cc1cc2c(cc1Br)OCO2` (stereo not given), the composite z-score is 0.884 in [1]; -0.198 in assay [2]; 0.229 in assay [3]; -0.284 in [5]; -0.0207 in assay [6]; -0.495 in assay [7]. For the same compound, the composite z-score in assay [8] was -0.289; in [9], -0.756; in assay [10] it was 0.975; in assay [11], 0.183; in assay [13] it was -0.451; in assay [14] it was 1.03. The composite z-score in [15] is 0.25; in assay [16], -0.0685; in [17] it was 0.147; in [18], 0.244; in assay [19], 0.333; in assay [20], 1.23. Further, the z-score was 0.701 (inactive) in [4] and 0.199 in [12].

As for `COC(=O)c1c(CC[C@@H](CO)NC(=O)N[C@H](Cn2cc(-c3ccccc3C)nn2)C(C)C)oc(C(C)=O)c1C(=O)OC`, the composite z-score was 0.404 in [1]; -0.177 in assay [2]; -0.076 in assay [3]; 0.289 in assay [5]; -0.79 in assay [6]; -0.937 in [7]. In addition, the composite z-score was -0.806 in [8]; -0.482 in assay [9]; -0.252 in assay [10]; -0.794 in assay [11]; -0.645 in assay [13]; -0.0696 in assay [14]. The composite z-score in [15] was -0.637; in [16], -0.169; in assay [17], -0.0553; in assay [18], 0.0099; in [19] it was 0.441; in assay [20], 0.879. In addition, the z-score in [4] is -1.71 (inactive); in assay [12], -0.515.

For `COc1ccc(CCNC(=O)[C@@]2(Sc3ccc(C)cc3)CC(=O)N(Cc3cc(C(F)(F)F)cc(C(F)(F)F)c3)[C@@H]2c2ccc(CO)cc2I)cc1`, the composite z-score in assay [1] is 1.15; in assay [2], 0.277; in assay [3] it was 0.901; in [5], -0.447; in [6], -0.223; in assay [7], -1.06. The composite z-score in [8] is -0.0666; in [9] it was -0.744; in assay [10], 0.533; in assay [11], 1.27; in [13] it was -1.07; in assay [14], 0.435. Moreover, the composite z-score in assay [15] was -0.45; in [16], -0.0869; in assay [17], 0.23; in assay [18], -0.0592; in [19], 0.282; in assay [20], 1.73. For the same compound, the z-score in assay [4] was -0.871 (inactive); in [12], -1.89.

For `CCOC(=O)C1=C[C@@H](c2ccccc2)N(S(=O)(=O)c2ccc(C)cc2)[C@H]1c1cccc(Cl)c1`, the composite z-score in assay [1] turned out to be 0.937; in [2] it was 1.09; in assay [3], 1.17; in assay [5], 0.839; in assay [6] it was 1.27; in [7], 0.448. Moreover, the composite z-score in assay [8] is 1.17; in assay [9] it was -0.0943; in assay [10] it was -0.249; in assay [11] it was 0.242; in assay [13], -0.0476; in assay [14] it was 1.64. Besides, the composite z-score in assay [15] is 0.999; in assay [16], 0.027; in assay [17], -0.0289; in assay [18], 0.568; in assay [19], 2.5; in [20] it was 2.25. The z-score in assay [4] was -0.355 (inactive); in assay [12], -1.81.

As for `C=C[C@@H](C)[C@H](OC(=O)Nc1ccc(SC)cc1)c1ccc(OCCO)cc1`, the composite z-score in assay [1] is -0.435; in assay [2] it was -0.0748; in assay [3], 0.626; in assay [5], -0.553; in assay [6], -1.14; in assay [7] it was -0.541. Besides, the composite z-score in [8] was -0.138; in assay [9], -0.773; in assay [10], -0.0131; in assay [11], -0.868; in assay [13], -1.03; in [14], -0.163. Moreover, the composite z-score in assay [15] is 0.649; in assay [16], 0.0423; in [17], -0.206; in assay [18] it was 1.41; in assay [19], -0.111; in [20], 0.0265. Further, the results for the z-score in assay [4] and in [12] were -1.91 (inactive) and 2.09, respectively.

For the origin of these results see PubChem BioAssay.
